Screens deposited in PubChem BioAssay by National Center for Advancing Translational Sciences (NCATS).
Only a selection was taken, and hits are over-represented in it overall.
PTAP TSG101 blk = qHTS Assay for Iinhibitors of HIV-1 Budding by Blocking the Interaction of PTAP/TSG101. Tumor susceptibility gene 101 protein (Homo sapiens), Q99816. 340,000 tested, under 10 active. Fluorescence polarization, FITC-PTAP peptide / Tsg101 binding. Potency, µM (series often up to 115 µM), without a hit: at the top dose activity change, negative = inhibition, hits mostly inhibitors; active = well fitted inhibition curve with a large enough effect in the main read-out, with a control signal flat, not every such curve was filed as active; inconclusive = small, poorly fitted or top-dose-only effect, or effect the other way, or a change in a side signal; inactive = no such curve, though single readings can be large or run the other way; note: % of control where 0% means no effect
Target sequence (Q99816 whole entry, looked up): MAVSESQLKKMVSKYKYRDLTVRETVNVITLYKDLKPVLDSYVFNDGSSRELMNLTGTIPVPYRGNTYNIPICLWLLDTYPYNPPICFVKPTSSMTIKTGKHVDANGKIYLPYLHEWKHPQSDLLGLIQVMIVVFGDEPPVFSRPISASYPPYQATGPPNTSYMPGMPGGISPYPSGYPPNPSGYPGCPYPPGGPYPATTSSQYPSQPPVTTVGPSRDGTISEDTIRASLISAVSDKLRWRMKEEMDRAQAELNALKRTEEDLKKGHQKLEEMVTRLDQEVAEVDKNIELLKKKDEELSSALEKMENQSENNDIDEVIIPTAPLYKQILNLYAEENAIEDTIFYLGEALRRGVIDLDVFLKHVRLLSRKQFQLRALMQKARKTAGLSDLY
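Fluorescence anisotropy tracks displacement of a FITC-tagged PTAP peptide (50 nM) from the Tsg101 binding domain (10 uM), following a 20 min room-temperature incubation at pH 7.5.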
HTT ATP protect = qHTS Multiplex Assay to Identify Dual Action Probes in a Cell Model of Huntington: Cytoprotection (ATP). AID 1471, 2008. PC12 HTT-Q103 induced, cytoprotection, ATP luminescence, 40 h. 0.14% of 230,000 active. Potency, µM (top dose mostly 56.4 µM), for the others: cytoprotection (ATP increase), actives largely listed as activators; note: % of control where 0% means no effect; nearly all actives have a fitted effect of over 45% in size
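Compounds were screened for protection of PC12 cells against cell death after tebufenozide induction (100 nM final) of mutant Huntingtin exon 1 (Q103) fused to GFP.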
Epigenetic derep = Quantitative High-Throughput Screen for Regulators of Epigenetic Control | murine LDR cells, GFP reporter derepression, 30 h | 0.2% of 280,000 active | AID 1865, 2009 | Potency, µM (series often up to 53.9 µM), for the others: top-dose GFP activation, actives largely listed as activators; note: % of control where 0% means no effect; nearly all actives have a fitted effect of over 60% in size
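In this reporter-derepression format, murine cells bearing a silenced integrated CMV-GFP locus incubate with test compound (30 h, 37 C), then are washed and imaged; fluorescent objects of 20–120 um count as induced cells.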
Anesthetic bind = qHTS Assay for Identification of Novel General Anesthetics; AID 485281, 2010; Ferritin light chain (Equus caballus), P02791; Potency, µM (highest dose often 77.5 µM), without a hit: top-dose activity change, negative = displacement, usual class: inhibitors; 0.074% of 350,000 active; apoferritin/1-aminoanthracene competitive binding, fluorescence; note: % is set by controls: 0 for no effect and ±100 for the full control effect; nearly all actives have a fitted effect of over 20% in size
Target sequence (P02791 2-175 limits assumed): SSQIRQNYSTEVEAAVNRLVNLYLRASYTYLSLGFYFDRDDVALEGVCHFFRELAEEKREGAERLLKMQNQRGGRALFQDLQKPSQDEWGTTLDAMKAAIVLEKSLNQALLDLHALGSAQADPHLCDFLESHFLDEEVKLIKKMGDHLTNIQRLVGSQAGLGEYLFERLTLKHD
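Probe: 1-aminoanthracene (50% saturated, PBS). Protein: horse-spleen apoferritin, 10 uM. Incubation: 10 min, room temperature. Detection: 380 nm excitation, 535 nm emission. Analysis: normalized response, four-parameter Hill.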
PINK1 modulator = A Quantitative High throughput Screen to Identify Chemical Modulators of PINK1 Expression | AID 624263, 2012 | PINK1 immunofluorescence, high-content cytometry, 24 h | 0.2% of 410,000 active | Potency, µM (highest dose often 76.6 µM), for the others: at the highest dose activation (PINK1 increase), actives largely listed as activators; active = well fitted activation curve with a large enough effect; inconclusive = small, poorly fitted or top-dose-only effect; cell line not stated here; note: % of control where 0% means no effect; nearly all actives have a fitted effect of over 65% in size
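Compound titrations (5 concentrations, 24 h) on a stable cell line; DMSO and CCCP controls. Endpoint: fixed-cell PINK1 immunofluorescence with mitochondrial, cell and nuclear markers, scanned by microplate cytometer.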
HTT aggregate = qHTS Multiplex Assay to Identify Dual Action Probes in a Cell Model of Huntington: Aggregate Formation (GFP); PC12 HttQ103-GFP aggregates, Acumen cytometry, 40 h; Potency, µM (top dose mostly 46.1 µM), inactives show top-dose activity change, negative = inhibition, actives largely listed as inhibitors; 1.1% of 220,000 active; AID 1688, 2009; note: % is set by controls: 0 for no effect and ±100 for the full control effect; nearly all actives have a fitted effect of over 60% in size
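Compounds (qHTS titration) were added to PC12 cells expressing an ecdysone-driven HTT exon 1 Q103–GFP fusion after induction with 100 nM tebufenozide. Aggregate formation was measured as GFP objects in cell lysates.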
* marks the source's active call; other numbers are inactive results; ? = inconclusive; . = no result given; ! = a repeat was not active; [ ] = remark or other dose. Unless noted, calls come from the whole dose curve; as a rule, active = well fitted curve in the direction sought with a large enough effect; inconclusive = small, poorly fitted or top-dose-only effect, or another doubt; inactive = no such curve, though single readings can be large; an effect the other way counts as inactive or inconclusive. Potency is the fitted concentration of half-maximal effect.

SMILES	PTAP TSG101 blk	HTT ATP protect	Epigenetic derep	Anesthetic bind	PINK1 modulator	HTT aggregate
COc1ccc(CN2CCC(n3cc(C(=O)N4CCCCC4)nn3)CC2)c(OC)c1	.	.	.	.	0%	.
CCOc1ccc(S(=O)(=O)n2cnc3cc(C)c(C)cc32)cc1	-3%	1%[10 µM]	0%	-9%	?	11µM*
O=C(/C=C/c1ccco1)Oc1cc(Br)cc(/C=N/NC(=O)c2ccccc2O)c1	-7%	-78%[10 µM]	-1%	-13%	?	2.2µM*
Cc1cc(C)cc(NS(=O)(=O)c2ccc(-c3cc(C)no3)cc2)c1	.	.	-3%	?	7%	.
CCN1/C(=C/c2ccc3cc(C)ccc3[n+]2CC)Sc2ccccc21	25%	-68%[10 µM]	?	?	8%	0.35µM*
COc1ccccc1NC(=O)CSc1c2c(nc3ccccc13)CCC2	-2%	-5%[10 µM]	0%	-12%	9%	35µM*
CC(C)CN(C)c1ccc(/C=C2\C=Cc3ccccc32)cc1	.	.	.	.	3%	.
O=C(NCCCN1CCOCC1)c1cc(-c2ccc(Cl)c(Cl)c2)on1	-6%	.	.	5%	14%	.
COc1cc(O)c2c(c1)oc(=O)c1c3cc(O)c(O)cc3oc21	.	.	.	71%	.	.
CCC1(C)CC2(CCCN(CCC(O)(c3ccccc3)c3ccccc3)C2)CCO1 (centres undefined)	-3%	-12%[10 µM]	?	-5%	45µM*	-24%[9.22 µM]
CS(=O)(=O)c1ncc(Cl)c(C(=O)Nc2ccc(OC(F)F)cc2)n1	1%	.	.	-6%	-2%	.
CCNC(=O)c1sc2ncnc(NCCCN3CCOCC3)c2c1C	.	.	.	.	-1%	.
O=C(COc1ccccc1)NC1CCCCCCC1	-5%	.	.	45µM*	0%	.
COC(=O)C1=COC(C)C2CN3CCc4c([nH]c5ccccc45)C3CC12 (centres undefined)	?	-16%	1%	-10%	2%	11µM*
Cc1c(C(=O)NCC2COCCO2)cnn1-c1ncc2c(n1)-c1ccccc1CC2 (centres undefined)	.	.	.	.	-1%	.
O=C(C1CCN(S(=O)(=O)c2cccnc2)CC1)N1CCN(c2ccccc2Cl)CC1	-1%	4%	-1%	-10%	1%	-27%
CC1Cc2ccccc2N1C(=O)CSc1ccccc1 (centres undefined)	-7%	-2%	0%	6.3µM*	-4%[38.3 µM]	-13%
COc1cc(C(=O)Nc2ccccc2-c2nc(-c3ccccc3)no2)cc(OC)c1OC	.	.	0.63µM*	-12%	3%	.
COc1cccc(OC)c1-c1nn2c(-c3n[nH]c4c3CCC4)nnc2s1	.	.	.	.	2%	.
Cc1cccc(N2CCN(C(=O)CSCc3c(C)noc3C)CC2)c1C	-5%	-14%[10 µM]	-1%	-10%	2%	7.1µM*
CN1CCc2c(sc(NC(=O)c3cc4cc([N+](=O)[O-])ccc4s3)c2C(N)=O)C1	.	-202%	1%	-13%	.	7.1µM*
Cc1cc(C(F)(F)F)c2c(N)c(C(=O)Nc3cc(C)on3)sc2n1	-3%	-6%[10 µM]	?	-18%	22µM*	-6%
O=C(C#Cc1ccccc1)c1cccc([N+](=O)[O-])c1	1%	-92%	-1%	-15%	-4%	13µM*
Cc1nn(-c2ccccc2)c2ncc(C(=O)c3cc(Cl)ccc3O)cc12	0%	1%[0.074 µM]	1%	-12%	28µM*	-32%
Cn1c(=O)c2c(ncn2CCO)n(C)c1=O	-1%	2.5µM*!	2%	4%	3%	4%
SMILES	PTAP TSG101 blk	HTT ATP protect	Epigenetic derep	Anesthetic bind	PINK1 modulator	HTT aggregate
COc1ccccc1N1CCN(C(=O)C2CCCN(S(=O)(=O)c3ccc4c(c3)oc(=O)n4C)C2)CC1 (centres undefined)	-2%	.	0%	-3%	-1%	.
CCOC(=O)/C(=N/Nc1ccccc1)c1csc(Nc2ccccc2)n1	0%	-20%	-5%	?	11µM*	1%
Cc1cc(N/N=C/c2ccccc2)nc(NCc2ccccc2)n1	-5%	-22%[10 µM]	-3%	?	?	-22%
CCC(Oc1ccccc1)C(=O)Nc1ncc([N+](=O)[O-])s1 (centres undefined)	-1%	-4%[10 µM]	3%	-17%	4%	-14%[9.22 µM]
Cc1cccc(C(=O)NCC2Cc3cc(F)cc(-c4cnccn4)c3O2)n1 (centres undefined)	.	.	.	.	0%	.
CC(O)(COc1ccccc1)c1ccc2c(c1)CN(Cc1ccccn1)CCO2 (centres undefined)	.	.	.	.	-1%	.
COc1cc(/C=C(\C#N)c2nc(-c3cc4ccccc4oc3=O)cs2)ccc1O	-6%	-12%[10 µM]	4.5µM*	1%	6%	28%
Cc1c(C(=O)NCC(C)(C)N2CCOCC2)cnn1-c1ncc2c(n1)-c1ccccc1CC2	.	.	.	.	0%	.
CN(c1ncnc(N)c1[N+](=O)[O-])C1CCS(=O)(=O)C1 (centres undefined)	-2%	-12%	-2%	-9%	-2%	4.5µM*
O=C(NC(Nc1nc2ccc([N+](=O)[O-])cc2s1)(C(F)(F)F)C(F)(F)F)c1ccccc1Cl	-3%	-61%[10 µM]	-1%	-14%	?	0.32µM*
COc1ccc2c(c1)OC(C)CN(CCNC(=O)c1ccc(-n3cccn3)cc1)C2 (centres undefined)	.	.	.	.	-1%	.
COc1ccc(N2CCN(CCCNC(=O)c3c(C)nn(-c4ccc(F)cc4)c3-n3cccc3)CC2)cc1	.	.	2%	-1%	-1%	.
CO[C@H]1[C@H](NC(=O)c2ccco2)c2ccccc2C12CCN(Cc1cc(Cl)ccc1O)CC2	.	.	.	.	0%	.
CN(C)c1ccc(C(=O)N2CCCC(Cn3cc(C(=O)N4CCCC4)nn3)C2)cc1 (centres undefined)	.	.	.	.	0%	.
O=[N+]([O-])c1ccc(NN=Cc2ccc(O)cc2)nc1	-4%	.	.	.	5%	.
O=S1(=O)C=C(Sc2nnc(-c3ccccc3)o2)c2ccccc21	-3%	-114%	2%	?	1%[38.3 µM]	4.5µM*
CCCN(CCC)CC(O)Cn1cc(/C=C/C(=O)c2ccc(Br)cc2)c2ccccc21 (centres undefined)	.	.	16µM*	-12%	-4%	.
O=C(O)c1ccccc1-c1oc2cc(O)ccc2c(=O)c1Oc1ccccc1	.	-54%	0%	.	.	.
CN1/C(=C\C=C2/SC(=S)N(CC(=O)O)C2=O)C(C)(C)c2ccccc21	?	?	1%	?	0%	-40%[9.22 µM]
